Screening data from PubChem BioAssay.
Rows were chosen to be rich in hits. Some 21% of all compounds tested hit in one or more screens of this group.
Pf growth 48h: Primary qHTS for delayed death inhibitors of the malarial parasite plastid, 48 hour incubation. P. falciparum luciferase growth in erythrocytes, 48 h. Potency, µM (titrated, usually from 28.7 µM), inactives show at the top dose activity change, negative = inhibition, hits mostly inhibitors. 310,000 compounds, 5.9% hits. AID 504832, 2011; active means well fitted inhibition curve with a large enough effect; inconclusive means small, poorly fitted or top-dose-only effect, or another doubt; inactive means no such curve, though single readings can be large or run the other way; further: potency means the concentration at half of the fitted maximal effect; on the % scale 0 is the no-effect control and ±100 the full control effect
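Luciferase-expressing parasites in RBCs, 2% Hct / 0.1% parasitemia final; RPMI 1640 + 0.5% Albumax; 37 C, 5% CO2, one generation; luminescence read-out, lower signal = inhibition.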
Pf growth 96h: Primary qHTS for delayed death inhibitors of the malarial parasite plastid, 96 hour incubation. P. falciparum luciferase reporter growth, 96 h. 320,000 compounds, 6.9% hits. Potency, µM (top dose mostly 28.7 µM), for the others: at the top dose activity change, negative = inhibition, hits mostly inhibitors; active means well fitted inhibition curve with a large enough effect; inconclusive means small, poorly fitted or top-dose-only effect, or another doubt; inactive means no such curve, though single readings can be large or run the other way; further: potency means the concentration at half of the fitted maximal effect; on the % scale 0 is the no-effect control and ±100 the full control effect
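Erythrocytes infected with luciferase-expressing P. falciparum were dispensed at 2% hematocrit and 0.05% parasitemia (final), then incubated with compounds 96 hours at 37 C in 5% CO2. Luminescence after detection reagent addition reported growth.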
SARS PLpro yeast: qHTS of Yeast-based Assay for SARS-CoV PLP. S. cerevisiae expressing SARS-CoV PLpro, growth rescue. Potency, µM (doses to about 32.9 µM), without a hit: top-dose activity, positive = growth rescue, actives largely listed as activators. 330,000 compounds, 0.19% hits. AID 485353, 2010; further: potency means the concentration at half of the fitted maximal effect; 0% is about no effect; nearly all actives have a fitted effect of over 55% in size
Shiga inhibitor: A qHTS for Small Molecule Inhibitors of Shiga Toxin; Vero cells, Shiga toxin protein synthesis inhibition reporter; inhibition, % at 38.7 µM; 290,000 compounds, 9.2% hits; AID 2315, 2010; in the data active means inhibition mostly above about 28%, no sharp cut-off; inactive means mostly below about 43%; further: 0% is about no effect
NS1 function inh: qHTS Assay for Inhibitors of Influenza NS1 Protein Function; Potency, µM (series often up to 46.1 µM), for the others: at the highest dose activity, positive = more growth; 270,000 compounds, 0.4% hits; AID 2326, 2010; further: potency means the concentration at half of the fitted maximal effect; actives are rising curves; nearly all actives have a fitted effect of over 50% in size
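S. cerevisiae expressing influenza A NS1, grown in glucose, washed, then diluted 1:100 into pH 6.0 -URA galactose medium with 23 nl compound. Growth recovery read as OD600; NS1-free strain serves as control.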
Cycloheximide cs: Cycloheximide Counterscreen for Small Molecule Inhibitors of Shiga Toxin | 300,000 compounds, 12% hits | cell reporter, cycloheximide protein synthesis inhibition counterscreen | max response, % | AID 2314, 2010; in the data active means max response mostly above about 13%, no sharp cut-off; inactive means mostly below about 14%; further: read at 38.3 µM for the half of the compounds with a filed dose; 0% is about no effect
An asterisk follows results filed as active; ? = inconclusive; / = no result shown. Unless noted, the call rests on the fitted dose curve.

SMILES	Pf growth 48h	Pf growth 96h	SARS PLpro yeast	Shiga inhibitor	NS1 function inh	Cycloheximide cs
COc1ccccc1NC(=O)Nc1ccccc1Br	?	21.6%	-0.5%	11.9	-2.2%	-1.9
CC(=O)N1CCOc2ccc(S(=O)(=O)N3CCC(C(=O)NCc4ccccc4)CC3)cc21	?	?	0.4%	7.2	-12.2%	-1.1
O=C(Nc1nnc(SCc2ccc(Cl)cc2)s1)C1CC(=O)N(Cc2ccccc2)C1 (stereo not given)	19.8%	5.2%	18.2%	-13.7	4.5%	-2.5
CCOCCOc1cccc(C(=O)NC(c2ccccc2)c2ccccc2)c1	?	2.08µM*	-4.3%	-8.2	6.9%	-0.8
Cc1ccc(C(=O)NCCc2c[nH]c3ccccc23)c(C)c1	108.3%	234.7%	-4.7%	87.2*	-6.3%	79.5*
Cc1ccc(-c2nc3nc4ccccc4nc3n2Cc2ccco2)cc1	147.4%	-76.6%	-2.2%	63.1*	-9.2%	51.7*
CCOc1ccc(S(=O)(=O)Nc2nc3ccccc3nc2Cl)cc1	23.6%	25.1%	-6.2%	1.3	-39.1%	0.8
CCc1c(C)sc(NC(=O)c2cc(CC(C)C)on2)c1C#N	/	13.1µM*	-0.6%	-14.3	-12.3%	-2.0
Cc1cccc(C)c1OCC(=O)Nc1cccc(C(=O)O)c1	159.3%	1.2%	0.5%	91.7*	4.9%	40.9*
CCC(C)(C)NC(=O)C(c1cccc(OC)c1OC)N(Cc1ccccc1)C(=O)CCC(=O)Nc1cc(C)on1 (stereo not given)	?	20.8%	-1.4%	-10.0	19.8%	-3.7
COc1ccccc1NC(=O)Nc1cc(NC(=O)Nc2ccccc2OC)c(C)nc1C	?	6.57µM*	0.0%	-4.7	29.1%	-2.8
Cc1ccccc1NC(=O)NNC(=O)COc1ccc2ccccc2c1	-2.6%	?	-0.3%	25.6	6.7%	0.9
CCOc1ccccc1NC(=O)C(NCC1(N2CCCCC2)CCCCC1)c1ccccc1 (stereo not given)	?	3.7µM*	-1.1%	-5.5	1.2%	-2.3
CCOC(=O)CC(NC(=O)C1c2ccccc2Oc2ccccc21)c1ccccc1Cl (stereo not given)	-9.4%	-5.7%	0.7%	-3.3	-5.3%	-3.1
O=c1oc2c(CN3CCN(CCO)CC3)c(O)ccc2cc1-c1ccccn1	6.6%	10.7%	-2.9%	1.5	4.8%	-1.3
CN(c1ccccc1)S(=O)(=O)c1ccc(Cl)c(C(=O)Nc2ccc(-c3nc4ccccc4[nH]3)cc2)c1	?	?	-5.7%	-8.4	9.3%	1.9
O=C(O)COc1ccccc1/C=N/NC(=O)CNC(=O)c1ccc(F)cc1	28.8%	33.5%	1.4%	-2.4	-4.7%	-2.6
COc1cc(OC)cc(C(=O)N2CCC(n3c(C)nc4cc(F)ccc43)CC2)c1	/	13.1µM*	3.9%	-11.2	-17.3%	-1.9
Cc1ccc(NC(=O)C(C)N2C(=O)c3ccccc3S2(=O)=O)cc1Cl (stereo not given)	3.4%	7.2%	-12.4%	/	/	/
O=C(N/N=C/c1ccc2c(c1)OCO2)c1cc(-c2ccccc2)nc2ccccc12	?	11.7µM*	-5.8%	1.3	11.4%	-0.6
O=c1cc(-c2cccc([N+](=O)[O-])c2)[nH][nH]1	-19.9%	-12.3%	17.4%	8.8	?	-4.1
CCn1nccc1C(=O)Nc1ccc(C)c(C)c1	62.8%	?	-7.7%	62.4*	-0.8%	34.0*
c1ccc(-c2ccc(-c3nccc4ccccc34)[nH]2)cc1	81.1%	484.4%	-5.7%	14.0	-70.5%	28.8*
Cc1onc(-c2ccccc2)c1C(=O)Oc1ccccc1	-9.1%	19.7%	0.6%	12.9	-4.5%	-0.9
O=C(Nc1ccc(-c2nc3ccccc3o2)cc1)c1cccnc1	126.5%	112.3%	-12.7%	114.8*	-24.3%	43.8*
SMILES	Pf growth 48h	Pf growth 96h	SARS PLpro yeast	Shiga inhibitor	NS1 function inh	Cycloheximide cs
COc1ccc(-c2nn(-c3ccccc3)cc2CNC[C@H]2O[C@@H](n3cnc4c(N)ncnc43)[C@H](O)[C@@H]2O)cc1	/	/	-2.3%	/	/	/
Cc1onc(NC(=O)CSCC(=O)O)c1Br	24.9%	0.3%	0.2%	11.8	0.4%	-2.1
COc1cc(NC(=O)CN2C(=O)COc3ccc(S(=O)(=O)N4CCCC4)cc32)cc(OC)c1	?	0.415µM*	-2.1%	-3.0	1.1%	0.8
CN(Cc1nc(Cc2cccc(F)c2)no1)CC1COCCO1 (stereo not given)	-9.7%	48.7%	-0.6%	2.5	6.9%	-1.8
O=C(CCN1C(=O)c2ccccc2C1=O)Nn1cnnc1	-1.2%	2.94µM*	12.8%	14.3	2.4%	-2.0
CC(Oc1ccc(F)cc1)C(=O)Nc1nc(-c2ccccn2)cs1 (stereo not given)	2.62µM*	2.33µM*	/	/	/	/
COc1cc(Cl)c(S(=O)(=O)NCCN2CCOCC2)cc1Cl	13.4%	/	2.3%	4.1	0.9%	7.0
Cc1nn(-c2ccccc2)c(/N=C/c2ccc(O)cc2)c1-c1ccccc1	85.8%	31.2%	-11.8%	45.4	3.9%	26.5*
COc1ccc(-c2n[nH]c3c2CN(C(=O)c2ccc(OC)c(OC)c2)CC3)cc1	?	11.7µM*	1.5%	-6.8	3.1%	-10.2
OCC1CCCCN1C(=S)Nc1cccc(Cl)c1 (stereo not given)	12.5%	28.9%	0.0%	20.0	0.5%	7.6
COCC(C)NC(=O)c1cc(-c2cccc(OC)c2)on1 (stereo not given)	174.3%	?	7.3%	81.3*	-4.8%	28.3*
COc1ccc(OC)c(CN2CCN(C(=O)c3cccc(S(=O)(=O)Nc4ccc(C)cc4)c3)CC2)c1	10.4µM*	9.28µM*	-1.4%	/	/	/
COC(=O)c1ccc(N=NN2CCCCCC2)cc1	191.4%	8.7%	-28.3%	87.6*	-22.9%	79.4*
O=C(Nc1nc(-c2ccc3ccccc3c2)cs1)C1CCN(S(=O)(=O)c2cccs2)CC1	?	?	-12.0%	-1.4	21.1%	-3.0
COc1ccc(C)cc1-n1nc2ccccc2n1	22.4%	?	-1.3%	54.0	-5.8%	25.9*
COc1cc(NC(=O)Nc2ccc3c(c2)OCO3)cc(OC)c1OC	10.7%	0.4%	0.4%	44.2	/	11.0
CCOc1ccc(-c2cc(C(=O)NCCCn3ccnc3)c3cc(Br)ccc3n2)cc1	1.65µM*	?	1.0%	-17.7	8.2%	-2.9
COc1ccc(NC(=O)CCc2nnc3ccc(N4CCC(C)CC4)nn23)cc1OC	-1.4%	4.15µM*	-2.4%	-4.8	6.0%	-2.8
O=C1c2ccccc2CC1(Cc1ccccc1)Cc1ccccc1	13.1µM*	?	-36.8%	6.3	-13.5%	-0.6
Cc1sc2ccccc2[n+]1CCC(=O)O	/	/	/	/	-1.0%	/
Cc1ccc(NC(=O)CSc2nnc(-c3ccco3)o2)cc1	40.0%	28.2%	-0.2%	-6.2	/	-1.6
Cc1ccc(C(=O)n2c(-c3ccccc3)cnc2SCC(=O)Nc2ccc(C)cc2C)cc1	32.3%	13.9%	-2.9%	48.5*	13.3%	-2.0
CCc1nnc(N/N=C/c2ccc(-c3ccc([N+](=O)[O-])cc3)o2)n1N	11.7µM*	?	-8.4%	-2.8	/	11.8
